In PubChem BioAssay (Tox21):
A number with no mark means an inactive call. Results filed as inconclusive are left out. Entries that show only a call come without a potency. Activity calls are given as the source filed them. Unless noted, calls come from the whole dose curve; as a rule, active = well fitted curve in the direction sought with a large enough effect in the repeat runs; inconclusive = weak or mixed curves; inactive = no such curve, though single readings can be large; an effect the other way counts as inactive or inconclusive.

Assays:
[1] = qHTS assay to identify small molecule agonists of the androgen receptor (AR) signaling pathway in the presence of an antagonist - cell viability counter screen (AID 1259379); note: nearly all actives have a fitted effect of over 25% in size; note: potency is the fitted concentration of half-maximal effect
Summary of the method: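 Fluorescence from CellTiter-Fluor, added after 15 hr and read 1 hr later, gave cell viability. Cells were MDA-kb2 exposed to compounds (15 concentrations) in the presence of 3.0uM nilutamide at 37C, 0% CO2.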

[2] = qHTS assay to identify small molecule agonists of the estrogen receptor beta (ER-beta) signaling pathway - cell viability counter screen (AID 1259380); note: nearly all actives have a fitted effect of over 30% in size; note: potency is the fitted concentration of half-maximal effect
Summary of the method: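 Same-well viability counter screen. Cells: ER-beta-UAS-bla HEK293T, plated 6 hr before compound, in 2% charcoal-stripped FBS. Compound exposure 16 hr, 37C; viability by CellTiter-Glo luminescence after 30 min at room temperature.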

[3] = target: Androgen receptor (Homo sapiens) (UniProt P10275); test: qHTS assay to identify small molecule agonists of the androgen receptor (AR) signaling pathway in the presence of an antagonist (AID 1259381; calls by dose curve; note: nearly all actives have a fitted effect of over 15% in size; note: potency is the fitted concentration of half-maximal effect)
Sequence of Androgen receptor (Homo sapiens) (P10275 whole entry, looked up): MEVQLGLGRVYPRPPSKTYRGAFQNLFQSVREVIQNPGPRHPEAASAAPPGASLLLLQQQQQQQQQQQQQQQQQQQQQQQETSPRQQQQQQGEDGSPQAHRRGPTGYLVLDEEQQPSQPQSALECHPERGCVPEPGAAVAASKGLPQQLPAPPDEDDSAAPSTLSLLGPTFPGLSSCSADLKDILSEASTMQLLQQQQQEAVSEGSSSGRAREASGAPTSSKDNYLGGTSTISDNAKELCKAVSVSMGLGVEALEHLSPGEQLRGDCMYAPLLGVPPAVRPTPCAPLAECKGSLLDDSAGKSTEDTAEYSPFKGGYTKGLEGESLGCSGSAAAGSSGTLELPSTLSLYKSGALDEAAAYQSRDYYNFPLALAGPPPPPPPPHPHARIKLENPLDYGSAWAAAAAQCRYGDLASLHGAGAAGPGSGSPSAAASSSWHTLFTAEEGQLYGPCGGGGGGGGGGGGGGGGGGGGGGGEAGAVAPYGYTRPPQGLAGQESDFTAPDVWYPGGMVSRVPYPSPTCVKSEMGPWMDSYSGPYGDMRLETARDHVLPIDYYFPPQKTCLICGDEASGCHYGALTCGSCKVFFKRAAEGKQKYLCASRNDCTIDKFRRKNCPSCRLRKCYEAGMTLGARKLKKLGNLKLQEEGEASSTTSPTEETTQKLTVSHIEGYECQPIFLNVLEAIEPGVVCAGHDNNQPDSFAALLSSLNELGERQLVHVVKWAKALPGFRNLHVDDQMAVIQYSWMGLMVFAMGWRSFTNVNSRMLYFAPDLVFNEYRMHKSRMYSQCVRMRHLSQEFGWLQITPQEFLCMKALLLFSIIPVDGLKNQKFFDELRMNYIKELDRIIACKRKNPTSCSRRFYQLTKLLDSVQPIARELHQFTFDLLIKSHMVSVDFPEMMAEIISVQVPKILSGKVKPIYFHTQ
Summary of the method: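 Cells are MDA-kb2 (human breast carcinoma, MMTV-luc, AR/GR responsive). Nilutamide is present at 3.0uM final throughout; compounds are added at 15 concentrations and incubated 16hr at 37C before ONE-Glo luminescence detection.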

[4] = qHTS assay to identify small molecule antagonists of the estrogen receptor beta (ER-beta) signaling pathway - cell viability counter screen (AID 1259382); note: nearly all actives have a fitted effect of over 55% in size; note: potency is the fitted concentration of half-maximal effect
Summary of the method: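 Following a 6 hr plating period, HEK293T cells carrying a UAS-driven beta-lactamase reporter under ER-beta control received compounds and 1nM E2 (final). After 16 hr at 37C and 2 hr substrate loading, CellTiter-Glo luminescence indicated viability.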

[5] = target: Estrogen receptor (Homo sapiens) (UniProt P03372); test: qHTS assay to identify small molecule agonists of the estrogen receptor alpha (ER-alpha) signaling pathway in the presence of an antagonist (AID 1259383; calls by dose curve; note: top concentration of the series differs between compounds; nearly all actives have a fitted effect of over 15% in size)
Sequence of Estrogen receptor (Homo sapiens) (P03372 whole entry, looked up): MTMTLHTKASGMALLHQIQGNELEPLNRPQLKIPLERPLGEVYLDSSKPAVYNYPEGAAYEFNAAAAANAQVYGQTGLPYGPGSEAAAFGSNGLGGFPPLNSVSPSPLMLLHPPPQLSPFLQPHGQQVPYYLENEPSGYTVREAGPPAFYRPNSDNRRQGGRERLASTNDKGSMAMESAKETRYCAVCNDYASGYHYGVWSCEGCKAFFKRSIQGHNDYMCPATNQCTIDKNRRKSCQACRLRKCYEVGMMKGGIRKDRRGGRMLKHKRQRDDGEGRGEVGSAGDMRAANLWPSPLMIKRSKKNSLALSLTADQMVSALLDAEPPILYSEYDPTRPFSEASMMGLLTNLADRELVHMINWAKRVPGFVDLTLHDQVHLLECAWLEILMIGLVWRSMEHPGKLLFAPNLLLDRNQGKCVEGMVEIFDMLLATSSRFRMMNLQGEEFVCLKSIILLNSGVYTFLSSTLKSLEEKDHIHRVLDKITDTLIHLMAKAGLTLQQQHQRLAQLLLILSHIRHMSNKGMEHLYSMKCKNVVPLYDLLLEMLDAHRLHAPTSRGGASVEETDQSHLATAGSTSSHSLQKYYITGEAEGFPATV
Summary of the method: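 Cells are hormone-deprived for 5 days (charcoal-stripped FBS, no phenol red), plated for 24hr, spiked with 10.0nM ICI-182,780, then dosed at 15 concentrations. After 22hr at 37C, ONE-Glo luminescence reports ERE-luciferase activity.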

[6] = qHTS assay to identify small molecule agonists or antagonists of the thyroid stimulating hormone receptor (TSHR) signaling pathway - wild type cell line counter screen (AID 1259384; calls by dose curve)
Summary of the method: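 Counter screen in untransfected Hek293: compounds (15-point titration, triplicate) plus phosphodiesterase inhibitor Ro20-1724 added after 18 h plating; 30 min RT. Intracellular cAMP via competitive d2/cryptate immunoassay, 1 h incubation.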

[7] = target: Thyrotropin receptor (Homo sapiens) (UniProt P16473); test: qHTS assay to identify small molecule antagonists of the thyroid stimulating hormone receptor (TSHR) signaling pathway (AID 1259385; calls by dose curve; note: nearly all actives have a fitted effect of over 20% in size)
Sequence of Thyrotropin receptor (Homo sapiens) (P16473 whole entry, looked up): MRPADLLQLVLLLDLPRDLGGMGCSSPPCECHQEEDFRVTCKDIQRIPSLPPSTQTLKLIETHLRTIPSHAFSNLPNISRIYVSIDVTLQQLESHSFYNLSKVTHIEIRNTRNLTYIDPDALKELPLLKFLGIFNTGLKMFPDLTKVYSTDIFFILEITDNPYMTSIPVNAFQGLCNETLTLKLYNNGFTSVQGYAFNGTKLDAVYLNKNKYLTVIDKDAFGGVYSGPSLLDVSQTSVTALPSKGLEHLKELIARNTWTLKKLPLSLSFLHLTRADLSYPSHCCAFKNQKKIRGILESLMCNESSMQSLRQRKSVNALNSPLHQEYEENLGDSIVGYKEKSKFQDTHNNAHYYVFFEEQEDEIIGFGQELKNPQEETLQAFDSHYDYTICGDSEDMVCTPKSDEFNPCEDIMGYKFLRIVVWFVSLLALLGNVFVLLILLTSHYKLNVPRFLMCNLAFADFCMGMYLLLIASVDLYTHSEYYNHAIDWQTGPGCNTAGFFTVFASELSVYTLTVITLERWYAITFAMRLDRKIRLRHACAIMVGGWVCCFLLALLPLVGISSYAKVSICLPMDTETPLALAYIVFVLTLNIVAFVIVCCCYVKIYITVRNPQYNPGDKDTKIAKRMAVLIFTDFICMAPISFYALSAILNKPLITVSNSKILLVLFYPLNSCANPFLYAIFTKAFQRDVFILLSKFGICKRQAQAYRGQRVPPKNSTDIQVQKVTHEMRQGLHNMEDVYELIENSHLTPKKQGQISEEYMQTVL
Summary of the method: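 Antagonist mode: compound-treated TSHR-expressing HEK293 cells were stimulated with 1.5 ng/mL TSH (final) in presence of Ro20-1724 for 30 min at RT. HTRF cAMP detection after 1 h; each compound tested at 15 concentrations, triplicate.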

[8] = qHTS assay to identify small molecule agonists of the estrogen receptor alpha (ER-alpha) signaling pathway in the presence of an antagonist - cell viability counter screen (AID 1259386);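 note: cells exposed to compounds for 22 h at 37 °C before the viability read; nearly all actives have a fitted effect of over 30% in size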; note: potency is the fitted concentration of half-maximal effect
Summary of the method: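 Cells are starved of estrogens for 5 days in charcoal-stripped serum, seeded for 24hr and co-treated with ICI-182,780 (10.0nM final) and test compounds. After 22hr at 37C, viability is read as CellTiter-Fluor fluorescence.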

[9] = target: Progesterone receptor (Homo sapiens) (UniProt P06401); test: qHTS assay to identify small molecule agonists of the progesterone receptor (PR) signaling pathway (AID 1346784; calls by dose curve; note: nearly all actives have a fitted effect of over 30% in size; note: potency is the fitted concentration of half-maximal effect)
Sequence of Progesterone receptor (Homo sapiens) (P06401 whole entry, looked up): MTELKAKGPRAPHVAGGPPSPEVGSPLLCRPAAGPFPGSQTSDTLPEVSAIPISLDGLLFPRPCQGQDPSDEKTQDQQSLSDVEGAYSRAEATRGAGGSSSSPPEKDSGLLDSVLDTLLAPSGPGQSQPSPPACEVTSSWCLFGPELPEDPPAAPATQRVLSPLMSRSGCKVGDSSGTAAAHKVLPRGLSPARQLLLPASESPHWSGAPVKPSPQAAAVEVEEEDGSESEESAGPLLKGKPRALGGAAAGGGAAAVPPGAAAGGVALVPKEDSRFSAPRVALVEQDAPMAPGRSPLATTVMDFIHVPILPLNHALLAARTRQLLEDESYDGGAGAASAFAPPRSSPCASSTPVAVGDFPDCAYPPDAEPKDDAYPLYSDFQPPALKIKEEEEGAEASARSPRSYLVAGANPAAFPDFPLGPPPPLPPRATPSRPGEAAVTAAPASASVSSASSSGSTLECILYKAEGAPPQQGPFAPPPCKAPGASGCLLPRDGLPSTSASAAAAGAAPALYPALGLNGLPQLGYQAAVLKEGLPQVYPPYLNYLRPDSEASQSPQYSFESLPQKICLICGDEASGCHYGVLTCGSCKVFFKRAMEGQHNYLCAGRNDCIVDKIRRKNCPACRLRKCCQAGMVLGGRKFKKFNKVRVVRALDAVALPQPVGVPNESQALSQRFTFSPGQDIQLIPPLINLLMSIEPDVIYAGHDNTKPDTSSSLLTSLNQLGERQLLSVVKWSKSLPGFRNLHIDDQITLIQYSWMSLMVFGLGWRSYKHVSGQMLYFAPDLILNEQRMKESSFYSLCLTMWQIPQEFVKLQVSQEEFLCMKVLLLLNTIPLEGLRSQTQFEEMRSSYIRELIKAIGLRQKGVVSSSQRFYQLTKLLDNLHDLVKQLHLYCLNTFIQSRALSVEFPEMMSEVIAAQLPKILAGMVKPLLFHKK
Summary of the method: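 Seed PR-UAS-bla HEK 293T cells (2% charcoal-stripped FBS), incubate 6 hr at 37C; add compounds in DMSO, 16 hr at 37C; add LiveBLAzer B/G substrate, 2 hr RT; read fluorescence intensity.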

[10] = qHTS assay to identify small molecule agonists of the progesterone receptor (PR) signaling pathway - cell viability counter screen (AID 1346799; calls by dose curve; note: nearly all actives have a fitted effect of over 45% in size; note: potency is the fitted concentration of half-maximal effect)
Summary of the method: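 Using the same plates as the PR reporter screen, HEK293T PR-UAS-bla cells received compounds for 16 hr at 37C and were then lysed with CellTiter-Glo; luminescence was read 30 min later at room temperature.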

[11] = qHTS assay to identify small molecule antagonists of the TGF-beta/Smad signaling pathway - cell viability counter screen (AID 1346824); note: nearly all actives have a fitted effect of over 50% in size
Summary of the method: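 Cytotoxicity counter-screen run in the same wells as the beta-lactamase Smad reporter read: CellTiter-Glo luminescence after 30 min at room temperature. HEK 293T SBE-bla cells had 5 hr compound exposure at 37 C with TGF-beta1 (0.25 ng/mL stock).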

[12] = qHTS assay to identify small molecule agonists of the TGF-beta/Smad signaling pathway - cell viability counter screen (AID 1346829); note: top concentration of the series differs between compounds; nearly all actives have a fitted effect of over 45% in size
Summary of the method: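 Luminescence from CellTiter-Glo, read after a 30 min room-temperature incubation, gives cell viability of SBE-bla HEK 293T cells treated 5 hr with compounds at 37 C.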

[13] = qHTS assay to identify small molecule agonists of the TGF-beta/Smad signaling pathway (AID 1346859; active = well fitted activation curve with a large enough effect in the signal ratio in the repeat runs, not every such curve was filed as active; the % refers to the signal ratio; note: series mostly up to about 77 µM)
Summary of the method: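 Beta-lactamase reporter activity downstream of Smad binding elements was measured in stably transfected HEK 293T cells; compounds were incubated for 5 hr, substrate for 2 hr at room temperature.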

[14] = Human pregnane X receptor (PXR) small molecule agonists, qHTS cell viability counter screen (AID 1346977); note: nearly all actives have a fitted effect of over 50% in size; note: potency is the fitted concentration of half-maximal effect
Summary of the method: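 After a 5hr pre-incubation, PXR-Luc HepG2 cells received compounds plus positive control in DMSO and were kept 24hr at 37C. Cell viability was quantified by fluorescence from CellTiter-Fluor added for the final hour.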

[15] = target: Progesterone receptor (Homo sapiens) (UniProt P06401); test: qHTS assay to identify small molecule antagonists of the progesterone receptor (PR) signaling pathway (AID 1346795; active = well fitted inhibition curve with a large enough effect in the signal ratio in the repeat runs, not every such curve was filed as active; the % refers to the signal ratio; note: potency is the fitted concentration of half-maximal effect)
Summary of the method: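 Screening used a GripTite HEK293T line with PR-responsive UAS-beta-lactamase. Cells were challenged with compound in the presence of 1 nM R5020 final for 16 hr at 37C; B/G FRET substrate, 2 hr room temperature, fluorescence.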

[16] = target: Thyrotropin-releasing hormone receptor (Homo sapiens) (UniProt P34981); test: qHTS assay to identify small molecule antagonists of the thyrotropin-releasing hormone receptor (TRHR) signaling pathway (AID 1346877; active = well fitted inhibition curve with a large enough effect in the repeat runs, not every such curve was filed as active; note: series mostly up to about 51 µM)
Sequence of Thyrotropin-releasing hormone receptor (Homo sapiens) (P34981 whole entry, looked up): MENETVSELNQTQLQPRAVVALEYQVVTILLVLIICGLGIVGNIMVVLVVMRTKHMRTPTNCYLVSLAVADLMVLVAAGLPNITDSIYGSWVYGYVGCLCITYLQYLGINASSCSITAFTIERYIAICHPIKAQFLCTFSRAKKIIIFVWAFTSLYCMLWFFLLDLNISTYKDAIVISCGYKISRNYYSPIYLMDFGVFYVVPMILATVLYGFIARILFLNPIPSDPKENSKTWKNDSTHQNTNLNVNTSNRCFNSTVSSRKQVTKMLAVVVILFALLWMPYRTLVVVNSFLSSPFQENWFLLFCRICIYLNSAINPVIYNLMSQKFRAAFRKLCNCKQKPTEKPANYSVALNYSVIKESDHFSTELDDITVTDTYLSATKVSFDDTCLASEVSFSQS
Summary of the method: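 Cells (TRHR-HEK293) are plated and kept 18 h at 37 °C/5% CO2. A calcium-sensitive dye is added for 2 h, compound follows for 5 min at room temperature, and TRH is then given at 1 nM final.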

[17] = target: Thyrotropin-releasing hormone receptor (Homo sapiens) (UniProt P34981); test: qHTS assay to identify small molecule agonists of the thyrotropin-releasing hormone receptor (TRHR) signaling pathway (AID 1346891; calls by dose curve;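 note: HEK293 cells expressing TRHR with calcium dye readout; series mostly up to about 58 µM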)
Summary of the method: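 Overnight-plated (18 h, 37 °C, 5% CO2) TRHR-Hek293 cells; 2 h calcium dye at 37 °C; compound in DMSO; 3-min kinetic fluorescence read.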

[18] = target: Estrogen receptor beta (Homo sapiens) (UniProt Q92731); test: qHTS assay to identify small molecule antagonists of the estrogen receptor beta (ER-beta) signaling pathway (AID 1259378; active = well fitted inhibition curve with a large enough effect in the signal ratio in the repeat runs, not every such curve was filed as active; the % refers to the signal ratio; note: potency is the fitted concentration of half-maximal effect)
Sequence of Estrogen receptor beta (Homo sapiens) (Q92731 whole entry, looked up): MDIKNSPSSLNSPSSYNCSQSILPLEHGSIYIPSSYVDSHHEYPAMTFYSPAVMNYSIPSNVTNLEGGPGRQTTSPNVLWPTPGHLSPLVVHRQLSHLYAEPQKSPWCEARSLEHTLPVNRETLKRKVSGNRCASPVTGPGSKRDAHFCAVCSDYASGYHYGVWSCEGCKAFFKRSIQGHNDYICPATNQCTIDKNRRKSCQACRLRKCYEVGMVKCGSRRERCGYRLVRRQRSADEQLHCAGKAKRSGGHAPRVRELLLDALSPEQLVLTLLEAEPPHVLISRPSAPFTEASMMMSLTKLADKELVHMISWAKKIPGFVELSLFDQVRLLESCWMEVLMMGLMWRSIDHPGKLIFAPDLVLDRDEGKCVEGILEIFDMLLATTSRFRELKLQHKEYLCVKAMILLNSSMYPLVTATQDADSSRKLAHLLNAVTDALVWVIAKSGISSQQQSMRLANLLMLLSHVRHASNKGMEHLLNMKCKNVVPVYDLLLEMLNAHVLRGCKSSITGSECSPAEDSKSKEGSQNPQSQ
Summary of the method: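 Antagonist mode: compounds added to beta-lactamase reporter HEK293T ER-beta-UAS cells stimulated with E2 (1nM final), 16 hr at 37C. LiveBLAzer B/G FRET substrate, 2 hours room temperature, fluorescence read-out.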

[19] = qHTS assay to identify small molecule antagonists of the progesterone receptor (PR) signaling pathway - cell viability counter screen (AID 1346798); note: nearly all actives have a fitted effect of over 50% in size; note: potency is the fitted concentration of half-maximal effect
Summary of the method: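 Measures cytotoxicity in parallel with the PR antagonist reporter read: HEK293T PR-UAS-bla cells get compound and R5020 for 16 hr, and remaining viable cells are quantified by CellTiter-Glo luminescence.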

| SMILES | Potency [1] | Potency [2] | Potency [3] | Potency [4] | Potency [5] | outcome [6] | Potency [7] | Potency [8] | Potency [9] | Potency [10] | Potency [11] | Potency [12] | outcome [13] | Potency [14] | Potency [15] | Potency [16] | Potency [17] | Potency [18] | Potency [19] |
| --- | --- | --- | --- | --- | --- | --- | --- | --- | --- | --- | --- | --- | --- | --- | --- | --- | --- | --- | --- |
| CC(=O)c1ccc(-c2ccccc2)cc1 | inactive | inactive | inactive | inactive | inactive | inactive | inactive | inactive | inactive | inactive | inactive | inactive | inactive | inactive |  |  |  |  |  |
| COc1ccc([N+](=O)[O-])cc1O | inactive | inactive | inactive | inactive | inactive | inactive | inactive | inactive | inactive | inactive | inactive | inactive | inactive | inactive | inactive | inactive | inactive |  |  |
| CS(=O)(=O)c1ccc(C(=O)C2C(=O)CCCC2=O)c([N+](=O)[O-])c1 | inactive |  |  |  | inactive | inactive | inactive |  |  |  | inactive | inactive |  | inactive |  |  | inactive | inactive |  |
| CC(C)CC(C)N (stereo not given) | inactive | inactive |  | inactive | inactive | inactive | inactive | inactive | inactive | inactive | inactive | inactive | inactive | inactive | inactive | inactive | inactive | inactive | inactive |
| CC(=O)C(Cl)(Cl)Cl | 20.9 µM (active) | inactive | inactive | inactive | inactive | inactive |  | 18.7 µM (active) |  |  | inactive | inactive | inactive | 8.34 µM (active) |  | inactive | inactive |  |  |
| NC(=O)c1ccc(N)nc1 | inactive | 48.6 µM (active) | inactive |  | inactive |  |  | inactive | inactive | 21.7 µM (active) | inactive | inactive | inactive | inactive | inactive | inactive | inactive | inactive | 17.2 µM (active) |
| CC(C)CC(C)Nc1ccc(Nc2ccccc2)cc1 (stereo not given) |  | 67.4 µM (active) |  |  | inactive |  | inactive | 60.1 µM (active) |  |  |  |  | inactive | 53.5 µM (active) | 47.7 µM (active) | inactive | inactive | 30.1 µM (active) |  |
| C[C@]12Cc3nonc3C[C@@H]1CC[C@@H]1[C@@H]2CC[C@@]2(C)[C@H]1CC[C@]2(C)O |  | 26.6 µM (active) | 0.0237 µM (active) | 29.8 µM (active) | inactive | inactive | inactive | inactive | 1.19 µM (active) |  |  |  | inactive | inactive |  | inactive | inactive | 18.8 µM (active) |  |
